# Assay results reported in PubChem BioAssay AID504834 (National Center for Advancing Translational Sciences (NCATS), 2011).
# Several values for one entry are separate records, joined by “and”; a condition that tells them apart may be missing. Equal values may be shown once. Among all 320,000 compounds or so, about 22,000 (6.9%) were called active. Another 27% or so got no clear call; they are omitted. The call rests on the fitted dose curve; in most records, active means well fitted inhibition curve with a large enough effect; inconclusive means small, poorly fitted or top-dose-only effect, or another doubt; inactive means no such curve, though single readings can be large or run the other way. The list comes from a sample in which actives are over-represented; it also holds similar structures and randomly drawn compounds. Where a call stands in place of a potency, no number is given. Where a structure was tested more than once in an assay, its records may differ in their call.
# Assay: Primary qHTS for delayed death inhibitors of the malarial parasite plastid, 96 hour incubation
# Conditions: P. falciparum luciferase reporter growth; series mostly up to 28.7 µM
# How it was run: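 P. falciparum expressing integrated firefly luciferase, in erythrocytes at 2% hematocrit, 0.05% parasitemia, incubated with compounds 96 h at 37 C, 5% CO2. Growth inhibition read as loss of luminescence; two-generation exposure targets delayed-death apicoplast inhibitors.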
# Potency means the concentration at half of the fitted maximal effect.
row,Compound,Potency
1,Cc1ccc(N(NC(=O)C(C)(C)O)C(=O)c2ccccc2)cc1C,inactive
2,COc1ccc(C(=O)NCC2CCCN2S(=O)(=O)c2cccs2)cc1OC (configuration not stated),inactive
3,Cc1cccc(OP(=O)(Nc2c(C)n(C)n(-c3ccccc3)c2=O)Oc2cccc(C)c2)c1,inactive
4,CC(=O)CC[C@@H](C)O[C@@H]1OC(C)[C@H](O)CC1O (some centres not stated),inactive
5,Cc1ccc(S(=O)(=O)N/N=C(\c2ccccc2)C2CC2)cc1,inactive
6,O=C(NCc1cccc(Cl)c1)C1CCC(=O)N(C2CC2)C1 (configuration not stated),inactive
7,C=Cn1cc[n+](CC(=O)c2ccc(OC)c(OC)c2)c1,inactive
8,Cc1cc(C)c(S(=O)(=O)c2cc(F)ccc2C)c(=O)[nH]1,inactive
9,CCCn1c(C(Cc2ccccc2)NC(=O)COC)nc2ccccc21 (configuration not stated),inactive
10,Cc1ccc(/C=C2\SC(=S)N(CCC(=O)Nc3ccc(O)cc3)C2=O)cc1,inactive
11,COc1ccc(NS(=O)(=O)c2cccc3nsnc23)cc1Cl,inactive
12,C=CCn1c(CCc2ccc(OC(C)C)cc2)n[nH]c1=S,inactive
13,COc1ccc(C(=O)CCc2ccccc2O)c(OC)c1,inactive
14,COc1cc(C2NC(=O)NC(c3ccccc3)=C2C(C)=O)c(Br)cc1OCC(N)=O (configuration not stated),inactive
15,C=CCn1c(SCc2c(C(=O)OC)sc(N)c2C(=O)OC)nnc1-c1ccc(Cl)cc1,3.29 µM (active)
16,CN(C)C(=O)Oc1ccc(NC(=O)N2CCOCC2)cc1,3.29 µM (active)
17,O=C(c1ccc(Oc2ccc(Cl)cc2)c([N+](=O)[O-])c1)N1CCCC1,inactive
18,CNC(=O)N1c2ccccc2C=Cc2ccccc21,inactive
19,CC(=O)NC(=O)c1ccccc1O,5.36 µM (active)
20,CCOC(=O)c1cc(S(=O)(=O)NCCc2ccc(OC)c(OC)c2)cn1C,13.1 µM (active)
21,O=C(NCCCN1CCOCC1)c1ccc(N2CCCC2)c([N+](=O)[O-])c1,inactive
22,O=C(O)[C@@H](S)[C@H](S)C(=O)O,1.69 µM (active)
23,O=C(NCCc1ccccn1)c1nc(Cn2cc([N+](=O)[O-])cn2)no1,inactive
24,O=C1c2ccccc2C(O)N1Cc1ccccc1Cl (configuration not stated),inactive
25,Cc1nn(-c2ccccn2)c2c1C(c1ccncc1)C1=C(CC(C)(C)CC1=O)N2 (configuration not stated),5.86 µM (active)
26,O=C(/C=C/c1ccc2c(c1)OCO2)NCc1ccc(F)cc1,inactive

row,Compound,Potency
1,CCOC(=O)N1CCN(C(=O)c2ccc(S(=O)(=O)Nc3cccc(C(F)(F)F)c3)cc2)CC1,inactive
2,O=S(=O)(Nc1cccc(-c2ccc(N3CCOCC3)nn2)c1)c1ccc(Cl)c(Cl)c1,inactive
3,Cc1ccc(C)c(NC(=O)COC(=O)Cn2c(C)csc2=O)c1,inactive
4,c1ccc(C2CNCc3c2ccc2ccccc32)cc1 (configuration not stated),9.28 µM (active)
5,Cc1ccc(-n2nc3c(=O)n(C(C)C(=O)NCc4ccc5c(c4)OCO5)nc(C)c3c2C)cc1 (configuration not stated),1.31 µM (active)
6,COc1ccc(C)cc1NC(=O)CNCc1cccs1,11.7 µM (active)
7,Cc1ccc(/C=N/NC(=O)CNC(=O)COc2ccccc2)o1,inactive
8,Cn1cnc([N+](=O)[O-])c1Nc1ccccc1O,inactive
9,COc1ccc(NC(=O)c2cc(-c3ccc(C)cc3)on2)cc1,inactive
10,CC1(c2ccc(Cl)cc2)NC(=O)N(CC(=O)c2ccc3c(c2)OCO3)C1=O (configuration not stated),inactive
11,COCc1ccc(C(=O)NC2CC(C)(C)Cc3c2cnn3-c2ccc(C)cc2)o1 (configuration not stated),inactive
12,COc1cc(C(=O)NNC(=O)c2ccc(S(=O)(=O)N3CCCCC3)cc2)cc(OC)c1OC,inactive
13,COc1cc2c(cc1OC)CN(C(=O)c1ccc(S(=O)(=O)N3CCCCCC3)cc1)CC2,0.465 µM (active)
14,Cc1cc(C)cc(NC(=O)CCN2C(=O)c3ccccc3C2=O)c1,inactive
15,COc1ccccc1NC(=O)CSc1nnc(Cn2nnc(-c3ccccc3)n2)n1-c1ccccc1,7.38 µM (active)
16,Cc1ccc(N2C(=O)C3C4C=CC(CC4)C3C2=O)cc1Cl (configuration not stated),3.7 µM (active)
17,O=C(CN(C(=O)c1csnn1)c1ccc(Br)cc1)NC1CCCC1,inactive
18,CCc1ccccc1NC(=O)c1cccs1,inactive
19,COc1ccc(-c2cc(C(=O)N3CCN(c4ccc(F)cc4)CC3)no2)cc1,inactive
20,CN(C)c1ccc(-c2nnc(-c3cccnc3)o2)cc1,inactive
21,CC(=O)Nc1ccc(NC(=O)COc2ccc(-c3ccccc3)cc2)cc1,inactive
22,CCCOc1ccc(Cc2c(O)nc(N)[nH]c2=O)cc1C,inactive
23,COc1ccccc1NC(=O)CSc1nc2sc(C)c(C)c2c(=O)n1Cc1ccco1,inactive
24,COc1ccccc1-n1c(SCC(=O)O)nc2sc3c(c2c1=O)CCC3,inactive
25,CCN(CC(=O)NCc1ccc(Cl)cc1)C(=O)c1c(C)noc1C,inactive
26,C=CCOc1ccc(/C=C2/C(=O)ON=C2C)cc1OCC,inactive

row,Compound,Potency
1,COc1ccccc1C(=O)COC(=O)CNS(=O)(=O)c1ccc(NC(C)=O)cc1,inactive
2,COc1ccc(N(CC(=O)NCCSCc2cccc(Cl)c2)S(C)(=O)=O)cc1,inactive
3,COc1ccc(OCC(=O)NNC(=O)c2ccc(-c3ccccc3)cc2)cc1,inactive
4,Cc1cc(S(=O)(=O)c2cc3ccc(O)c(C)c3oc2=O)ccc1F,inactive
5,CCOC(=O)C1=C(C)Nc2sc(C(=O)c3ccc(Br)cc3)c(N)c2C1c1ccc(C(=O)OC)cc1 (configuration not stated),6.57 µM (active)
6,CNC(=O)CN1C(=O)NC(c2ccccc2)(c2ccccc2)C1=O,inactive
7,O=S(=O)(NCCS(=O)(=O)N1CCN(c2ccccc2)CC1)c1ccc(F)cc1,inactive
8,CCCn1nc(C(=O)NNC(=O)CCOc2ccccc2OCC)c2ccccc2c1=O,inactive
9,CCOc1ccc(/C=C(/NC(=O)c2ccccc2)C(=O)NCCC(=O)O)cc1,inactive
10,CCOC(=O)c1[nH]c2ccc(OC)cc2c1NC(=O)N1CCOCC1,14.7 µM (active)
11,O=C(CNc1ccc(F)cc1F)NC(=O)NCc1ccco1,inactive
12,Cc1ccc(-c2csc(-c3cc(C)on3)n2)cc1,inactive
13,COc1ccc(NC(=O)CCCN2C(=O)C(c3ccccc3)Oc3cccnc32)cc1 (configuration not stated),inactive
14,O=C(Nc1ccccc1)N1CCC(C(=O)N2CCN(Cc3ccccc3)CC2)CC1,inactive
15,S=C(NNC(=S)NC1CC2C=CC1C2)NC1CC2C=CC1C2 (configuration not stated),9.28 µM (active)
16,Cc1cc(Cl)nc(NC(=O)Nc2cccc(Cl)c2)n1,inactive
17,O=C(O)c1ccccc1C(=O)Nc1ccccc1[N+](=O)[O-],inactive
18,Cc1ccccc1CCN(CC(=O)NC1CCCCC1)C(=O)c1csnn1,11.7 µM (active)
19,CCCCOc1ccc(CON(C(C)=O)C(C)=O)cc1Cl,inactive
20,COC(=O)C1=CN(c2ccc(F)c(F)c2)C=C(C(=O)OC)C1c1ccc([N+](=O)[O-])cc1,inactive
21,O=C(OCC1OC(Oc2ccc(O)cc2)C(O)C(O)C1O)c1ccccc1 (configuration not stated),inactive
22,COc1ccccc1NC(=O)CSc1nnc(Cc2cccn2C)n1-c1ccc(F)cc1,inactive
23,CCOc1ccc(NC(=O)COc2ccc(C(=O)N3CCC(C(N)=O)CC3)cc2OC)cc1,inactive
24,O=C(c1ccccc1)c1ccc(C(=O)N2CCN(c3ccccc3)CC2)cc1,inactive
25,CC(=O)c1c(C)[nH]c(=S)c(C#N)c1-c1ccc(F)cc1,inactive
26,Cc1cc(Br)ccc1NC(=S)NC1CCCC1,inactive

row,Compound,Potency
1,Nc1ccccc1Sc1ccc(C(F)(F)F)cc1[N+](=O)[O-],inactive
2,COc1ccc(-c2onc3ccc(C(C)=O)cc23)cc1,inactive
3,COc1ccc([N+](=O)[O-])cc1N(CC(=O)Nc1ccccc1C(=O)N1CCOCC1)S(C)(=O)=O,inactive
4,CN(C)S(=O)(=O)c1ccc(N2CCCC2)c(C(=O)Nc2ccc(Br)cc2F)c1,8.28 µM (active)
5,CC(=O)Nc1ccc(N2C(=O)C3C4C=CC(CC4)C3C2=O)cc1 (configuration not stated),inactive
6,Cc1c([N+](=O)[O-])c(N)nn1C,inactive
7,CCCC[N+]1(C)C2CC(OC(=O)C(CO)c3ccccc3)CC1C1OC12 (configuration not stated),inactive and 1.2 µM (active)
8,CC(C)OC(=O)c1ccc(COc2ccc3ccc(=O)oc3c2)o1,inactive
9,Cc1cc(NC(=O)Nc2ccc(Cl)cc2)n(-c2ccccc2)n1,inactive
10,CCOc1ccc(CCNC(=O)COC(=O)CCS(=O)(=O)c2ccc(C)cc2)cc1OCC,inactive
11,COc1cc(/C(=C/c2ccccc2)c2ccccc2)c2c(c1)oc1ccccc12,13.1 µM (active)
12,O=C(NCc1ccccc1)C1CCN(C(=O)Cc2ccccc2)CC1,inactive
13,O=C(Nc1ccccc1)N1CCN(C2c3ccccc3-c3ccccc32)CC1,2.62 µM (active)
14,COc1ccccc1/C=C/C(=O)OCC(=O)NC1CCCCCC1,inactive
15,C=CCn1c(=O)c(C(=O)Nc2ncccc2O)c(O)c2ccccc21,inactive
16,CCCOc1ccc(NC(=O)C2CCCNC2=O)cc1 (configuration not stated),inactive
17,Cc1ccsc1C(=O)NCCc1ccco1,inactive
18,C=CCn1cc(Cl)cc(C(=O)Nc2ccccc2)c1=O,inactive
19,CCC(=O)c1ccc(OCC(=O)N(CC)CC2COc3ccccc3O2)cc1 (configuration not stated),inactive
20,NC(=O)CSc1nnc(NC(=O)c2ccc3ccccc3c2)s1,inactive
21,CC1(C)CC(=O)C=C(Nc2ccccc2)C1,inactive
22,O=C(CSc1ccc(C(F)(F)F)cc1[N+](=O)[O-])NCCOc1ccccc1,13.1 µM (active)
23,O=C(Nc1cccc2ccccc12)N1CCC2(CC1)OCCO2,inactive
24,O=C(NCc1ccco1)c1cc(-c2cccnc2)nc2ccc(Cl)cc12,inactive
